The whole screen tested about 68,000 compounds, of which about 2,700 (4%) showed an effect of 50% or more. Many of the other results were omitted from the sample, so strong results are more common in it than they were.
tested on: Plasmodium berghei; test: Screen against P. berghei liver stage (PbLuc), transformed with Luciferase, at 2uM; assay type: functional, HepG2; conditions: tested at 2 uM

Which INHIBITION does the source give for Cc1cnn(CC2CCCN2C(=O)c2ccccc2-n2cnnn2)c1 (stereo not drawn) here?
The INHIBITION was 21.39%.

How did the INHIBITION turn out when COc1cccc(CNC(=O)N2CCCC(Cn3cc(CN)nn3)C2)c1 (stereo not drawn) was run?
The INHIBITION was 76.82%.

For COc1ccc(OCCCNCCn2cccn2)cc1, which INHIBITION is on record?
The INHIBITION was 31%.

How did the INHIBITION turn out when COc1cc(N2CCC3(CCCN(C(=O)c4cnccn4)C3)C2)ncn1 (stereo not drawn) was run?
Its INHIBITION is -42.01%.

Which INHIBITION does the source give for Cc1cc2c(N3CCC(N(C)Cc4cnn(C)c4)CC3)ncnc2s1 here?
The INHIBITION was 10.13%.

For CCS(=O)(=O)CCNC(=O)[C@@]12CNC[C@@H]1CN(C1CCCC1)C2, which INHIBITION is on record?
Its INHIBITION is -13.8%.

For O=C(COc1coc(CN2CCOCC2)cc1=O)Nc1ccc(Cl)cc1, which INHIBITION is on record?
The INHIBITION was 16.49%.

Which INHIBITION does the source give for CCOCc1cnc2n1CCN(C(=O)Cc1cccs1)C2C (stereo not drawn) here?
The INHIBITION was -24.63%.

Which INHIBITION does the source give for Cc1ccn2ncc(C(=O)N3CCCC(n4cccn4)C3)c2n1 (stereo not drawn) here?
The INHIBITION was 5.52%.

For COc1ccc(Cl)cc1NC(=O)CCNc1ccc(C#N)cn1, which INHIBITION is on record?
The INHIBITION was 9.27%.

With Cc1cccc(C)c1Oc1ncccc1CNC(=O)C1(C)CCCNC1 (stereo not drawn) as the compound, how does the INHIBITION read?
The INHIBITION was 50.32%.

With CCCC1COCCN1Cc1ccc(C(=O)O)cc1 (stereo not drawn) as the compound, how does the INHIBITION read?
Its INHIBITION is 55.7%.

How did the INHIBITION turn out when Cc1cc(NC2CCc3ncnn3C2)n2nc(C(F)(F)F)nc2n1 (stereo not drawn) was run?
Its INHIBITION is -30.02%.

With COc1cccc(CN2CCCCCC2c2cccs2)c1O (stereo not drawn) as the compound, how does the INHIBITION read?
The INHIBITION was 4.47%.

Which INHIBITION does the source give for CCC(O)CN1CCN(C(=O)C2(c3ccc(C)c(OC)c3)CC2)CC1 (stereo not drawn) here?
Its INHIBITION is -10.44%.

For Cc1ccnn1CC(=O)N(C)Cc1ccc(-n2cccn2)cc1, which INHIBITION is on record?
Its INHIBITION is 18.76%.

How did the INHIBITION turn out when O=C(NCc1ccccc1)N1CCC2(CC(=O)N(c3ccsc3)C2)C1 (stereo not drawn) was run?
The INHIBITION was 18.86%.

How did the INHIBITION turn out when Cc1occc1C(=O)N1CC[C@@H](N2CCOCC2)[C@@H]1Cc1ccccc1 was run?
The INHIBITION was -23.67%.

How did the INHIBITION turn out when Cc1cc2c(cc1Cl)C=CC1(CCN(CC(=O)NC3CCCC3)CC1)O2 was run?
Its INHIBITION is 3.58%.

How did the INHIBITION turn out when Cn1c(N2CC[C@H](O)C2)nc2cc(C(N)=O)ccc21 was run?
The INHIBITION was 26.7%.

Which INHIBITION does the source give for COCCN1CCC2(CC1)CN(C(=O)Cc1cccnc1)CCO2 here?
The INHIBITION was 35.89%.

Cc1ccc2c(c1)C1(CCN(C(N)=O)CC1)CN2CC1CC1 was tested. Which INHIBITION did it give?
The INHIBITION was 52.12%.

With c1ccc(Oc2cccc(OC34CCCN(CC3)C4)c2)cc1 (stereo not drawn) as the compound, how does the INHIBITION read?
Its INHIBITION is 43.72%.

O=S(=O)(c1cccs1)N1CCN(Cc2nc(-c3ccco3)cs2)CC1 was tested. Which INHIBITION did it give?
Its INHIBITION is 29.89%.

How did the INHIBITION turn out when CC1=C[C@@H](CC#N)[C@H](C(C)C)C[C@H]1CC(=O)N1CCN(CCO)CC1 was run?
Its INHIBITION is -3.1%.

For COCCN1CC[C@@H]2O[C@@H](COCC(=O)N3CCCC3)CC[C@@H]21, which INHIBITION is on record?
Its INHIBITION is -14.49%.

CN(CC(=O)NCC(=O)Nc1ccc(F)cc1)Cc1cccs1 was tested. Which INHIBITION did it give?
Its INHIBITION is 69.13%.

For COc1ccc(CN2CCOC(CCc3ccnc(N)c3)C2)cc1 (stereo not drawn), which INHIBITION is on record?
The INHIBITION was -152.49%.

Which INHIBITION does the source give for CCc1nc2ccccc2c(=O)n1CC1(O)CCN(CC(=O)OC)CC1 here?
Its INHIBITION is 28.64%.

Which INHIBITION does the source give for c1cc(CN2CCCN(c3ccc4cc[nH]c4n3)CC2)ccn1 here?
The INHIBITION was 45.82%.

How did the INHIBITION turn out when O=C1CC(NS(=O)(=O)c2ccc(Cl)cc2)CN1 (stereo not drawn) was run?
Its INHIBITION is 87.53%.

How did the INHIBITION turn out when CNS(=O)(=O)Cc1ccc(CNC(=O)c2cccc(C)n2)cc1 was run?
The INHIBITION was 65.77%.

Which INHIBITION does the source give for Cc1nc(CN2CCCN(C(=O)c3c(C)noc3C)CC2)cs1 here?
Its INHIBITION is 3.38%.

Which INHIBITION does the source give for CCc1cc(NCc2cccnc2N2CCCCC2)n2ncnc2n1 here?
Its INHIBITION is 64.9%.

For CSCCc1nc(-c2ccc3c(c2)OCO3)n(C)n1, which INHIBITION is on record?
The INHIBITION was 12.74%.

With CCS(=O)(=O)c1ccc2oc([C@H]3CCN(CC4CCCCC4)C3)nc2c1 as the compound, how does the INHIBITION read?
The INHIBITION was 44.13%.

Which INHIBITION does the source give for Cc1ncn(-c2cc(N3CCN(S(C)(=O)=O)CC3)ncn2)c1C here?
The INHIBITION was 43.28%.

CCC1CCCCN1Cc1nc2c(cnn2C)c(=O)[nH]1 (stereo not drawn) was tested. Which INHIBITION did it give?
The INHIBITION was -31.57%.

CC(C)(C)c1cnc(CNc2cccc(Cn3cnnc3)c2)o1 was tested. Which INHIBITION did it give?
Its INHIBITION is -3.4%.

For CCc1nnc2n1CCN(C(=O)c1cc(C)n(-c3ccccc3)c1C)C2, which INHIBITION is on record?
The INHIBITION was -68.26%.

Which INHIBITION does the source give for COc1ccc(OC2CCN(C(=O)c3ccc(C)[nH]c3=O)CC2)cc1 here?
The INHIBITION was 11.95%.

For COCC1Cn2nnc(-c3cnn(C)c3)c2CN1Cc1ccco1 (stereo not drawn), which INHIBITION is on record?
The INHIBITION was 14.97%.

For CC(NC(=O)NCCCNS(C)(=O)=O)c1ccncc1 (stereo not drawn), which INHIBITION is on record?
Its INHIBITION is 9.9%.

Cc1ccc(F)c(NS(=O)(=O)c2cc3c(c(C(=O)O)c2)OCCO3)c1 was tested. Which INHIBITION did it give?
The INHIBITION was -45.83%.

How did the INHIBITION turn out when Cc1ccnc(C2CCN(C(=O)c3cnn(C)c3)CC2)n1 was run?
Its INHIBITION is 11.74%.

CN(Cc1cccc(O)c1)C(=O)c1ccc(CCC(C)(C)O)cc1 was tested. Which INHIBITION did it give?
Its INHIBITION is 19.75%.

For CSc1ncccc1C(=O)NCCC(O)c1ccco1 (stereo not drawn), which INHIBITION is on record?
The INHIBITION was 14.45%.

With CN(C)c1cc(CNC(=O)c2cc(Cl)ccn2)ccn1 as the compound, how does the INHIBITION read?
The INHIBITION was 49.01%.

Which INHIBITION does the source give for Cc1nc(C)n(C2CCCN(C(=O)CCCOc3ccccc3)C2)n1 (stereo not drawn) here?
Its INHIBITION is -17.71%.

Which INHIBITION does the source give for Cc1noc2nc(C3CC3)c(Cl)c(C(=O)O)c12 here?
The INHIBITION was -7.81%.

How did the INHIBITION turn out when COCCN1C[C@@H]2CN(S(=O)(=O)c3cccs3)C[C@@H]2C1=O was run?
Its INHIBITION is -8.59%.

Which INHIBITION does the source give for CC(C)COC(=O)N1CCCN(C(C)c2nc(C(C)C)no2)CC1 (stereo not drawn) here?
Its INHIBITION is 4.49%.

With CCN(CC)C(CNC(=O)c1c(C)noc1C(C)C)c1ccsc1 (stereo not drawn) as the compound, how does the INHIBITION read?
The INHIBITION was -25.61%.
